Assay results taken from PubChem BioAssay (NCI).
Compounds without any hit were thinned out: in the full panel of roughly 79,000, 15% have a hit. A number with no mark means an inactive call. Calls of active or inactive are those of the source. Cut-off read from the data, not from the text of the source: active = growth inhibition above about 70%; inactive = the rest.

What was measured:
[1] = NCI Yeast Anticancer Drug Screen. Data for the rad50 strain (AID 155);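 note: 0% = growth of vehicle-only cultures of the same strain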; settings: S. cerevisiae rad50 strain growth inhibition, hits give high values
Summary of the method: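 Growth of the mutant yeast was measured after compound exposure and referenced to vehicle-treated cultures.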

[2] = NCI Yeast Anticancer Drug Screen. Data for the mec2-1 strain (AID 157); settings: S. cerevisiae mec2-1 strain, hits give high values
Summary of the method: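 Using mec2-1 yeast: add compound, measure growth, express inhibition versus vehicle-treated cultures.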

[3] = NCI Yeast Anticancer Drug Screen. Data for the sgs1 mgt1 strain (AID 161);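 note: 0% = growth of cultures given vehicle only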; settings: S. cerevisiae sgs1 mgt1 strain, hits give high values
Summary of the method: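 Yeast cells carrying a defined DNA-repair defect were exposed to test compounds. Growth inhibition was measured relative to vehicle-treated controls.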

[4] = NCI Yeast Anticancer Drug Screen. Data for the cln2 rad14 strain (AID 165);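 note: 0% = growth equal to vehicle treated cultures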; settings: S. cerevisiae cln2 rad14 strain, hits give high values
Summary of the method: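 Yeast strain cln2 rad14, bearing defects in cell cycle control and DNA repair, serves as the test system; values reflect growth inhibition compared with vehicle.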

[5] = NCI Yeast Anticancer Drug Screen. Data for the bub3 strain (AID 167); settings: S. cerevisiae bub3 mutant strain, hits give high values
Summary of the method: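 Whole-cell yeast assay. The mutant strain was incubated with compounds, and growth inhibition was determined by comparison with vehicle-treated cells.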

[6] = NCI Yeast Anticancer Drug Screen. Data for the mlh1 rad18 strain (AID 175); settings: S. cerevisiae mlh1 rad18 strain growth inhibition, hits give high values
Summary of the method: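 Steps: expose repair-defective yeast to compound; measure growth; express inhibition against vehicle-treated controls.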

[7] = at 5.0 µM (retest, dose inferred, filed as 0.5)
[8] = at 50.0 µM (retest, dose inferred, filed as 5.0)

| SMILES | growth inhibition [1, 7] | growth inhibition [1, 8] | growth inhibition ([1]; at 50.0 µM) | growth inhibition [2, 7] | growth inhibition [2, 8] | growth inhibition ([2]; at 50.0 µM) | growth inhibition [3, 7] | growth inhibition [3, 8] | growth inhibition ([3]; at 50.0 µM) | growth inhibition [4, 7] | growth inhibition [4, 8] | growth inhibition ([4]; at 50.0 µM) | growth inhibition [5, 7] | growth inhibition [5, 8] | growth inhibition ([5]; at 50.0 µM) | growth inhibition [6, 7] | growth inhibition [6, 8] | growth inhibition ([6]; at 50.0 µM) |
| --- | --- | --- | --- | --- | --- | --- | --- | --- | --- | --- | --- | --- | --- | --- | --- | --- | --- | --- |
| Cc1ccc2ccc3c(CCN(C)C)cc4c(c3c2c1O)OCO4 | -1% | 22% | 90.8% (active) | -4% | 57% | 67.3% | -1% | 75% (active) | 91.2% (active) | -1% | 64% | 95.2% (active) | -2% | 86% (active) | 92.5% (active) | -5% | 53% | 94.3% (active) |
| CC(CN(C)C)C(/C=C/c1ccc(F)cc1)=N\Nc1ccccc1 (configuration not stated) | -8% | 51% | 30.1% | -11% | 1% | 12.6% | -15% | 13% | 42.6% | 5% | 46% | 3.65% | -1% | 39% | 15.9% | 0% | 29% | 75.7% (active) |
| Nc1c(NCc2ccccc2)ccc2ncccc12 | -10% | 93% (active) | 95.2% (active) | -17% | 97% (active) | 93.4% (active) | -7% | 94% (active) | 93.2% (active) | -7% | 71% (active) | 96.4% (active) | 2% | 93% (active) | 98% (active) | 6% | 96% (active) | 98.1% (active) |
| C=CCc1cc([N+](=O)[O-])ccc1O | -4% | 80% (active) | 76.5% (active) | 1% | 85% (active) | 92.1% (active) | -2% | 87% (active) | 94.6% (active) | -3% | 85% (active) | 88.7% (active) | 3% | 85% (active) | 92.3% (active) | -4% | 93% (active) | 90.8% (active) |
| COc1cccc2c1C(=O)c1c(O)c3c(c(O)c1C2=O)CC(O)(C(C)=O)CC3OC1CC(N/C(C)=C/C(C)=O)C(O)C(C)O1 (configuration not stated) | 91% (active) | 95% (active) | 88.5% (active) | 65% | 98% (active) | 90% (active) | 45% | 98% (active) | 88.9% (active) | 60% | 98% (active) | 88.4% (active) | 69% | 98% (active) | 85.8% (active) | 79% (active) | 97% (active) | 88.4% (active) |
| COC1=CC23C=CC1[C@@H](c1ccccc1)C2=C(C)C(=O)N3C(=O)NC1CCCCC1 (some centres not stated) | 21% | 21% | 71.1% (active) | -4% | -4% | 68.2% | 1% | 1% | 63.8% | 5% | 5% | 29.8% | -8% | -8% | 65% | -4% | -4% | 50.6% |
| Cn1c(=S)c2[nH]c(SCCN3CCOCC3)nc2n(C)c1=O | 18% | 81% (active) | 98.5% (active) | 20% | 70% (active) | 99.5% (active) | 31% | 72% (active) | 99.4% (active) | 3% | 59% | 61% | 30% | 83% (active) | 99% (active) | 15% | 90% (active) | 98.7% (active) |
| O=C(Nc1cc(-c2ccccc2)[nH]n1)c1ccccc1 | 34% | 36% | 33.4% | 29% | 37% | 16.1% | 38% | 58% | 23.9% | 23% | 25% | 18% | 31% | 73% (active) | 56.8% | 46% | 47% | 23.4% |
| CC(C)(S[S-])S[S-].[Ti].[c-]1[c-][c-][cH-][c-]1.[c-]1[c-][c-][cH-][c-]1 | 23% | 97% (active) | 84.1% (active) | -2% | 98% (active) | 57.9% | 10% | 98% (active) | 95.2% (active) | 11% | 97% (active) | 21.7% | 24% | 98% (active) | 46.4% | 31% | 98% (active) | 87.3% (active) |
| Nc1ccc(S(=O)(=O)NCc2nccs2)cc1 | -5% | 81% (active) | 17.9% | 14% | 58% | 50% | 2% | 53% | 28.4% | -7% | 60% | 47.4% | 37% | 80% (active) | 31.7% | 11% | 87% (active) | 70.5% (active) |
| COc1ccc2c(N3CCN(C(=O)C(Cl)(Cl)Cl)CC3)cc(C)nc2c1 | 2% | 4% | 2.05% | 1% | 0% | 0.2% | 1% | 0% | -24.6% | 0% | 0% | -2.9% | 0% | 7% | -0.5% | 3% | 4% | 2.75% |
| O=C(O)c1c2c(c(O)c3c1CN(C1CCCCC1)CO3)OCN(C1CCCCC1)C2 | 8% | 35% | 50.4% | 3% | 8% | 53.1% | 4% | 25% | 72.1% (active) | -17% | 5% | 73.7% (active) | 2% | 11% | 32.1% | 0% | 25% | 83.8% (active) |
| O=NNc1ncccc1OCc1ccccc1 | 9% | 6% | 56.9% | 6% | 6% | 25.6% | 9% | 14% | 0.75% | 7% | 9% | 3.2% | 10% | 13% | -2.9% | 9% | 15% | 17.8% |
| Cn1cc(-c2c3c(cc4c2OCO4)OCO3)c2ccccc21 | 4% | 99% (active) | 99.2% (active) | -3% | 98% (active) | 99.2% (active) | 2% | 99% (active) | 99.3% (active) | -9% | 96% (active) | 98.8% (active) | -2% | 99% (active) | 99.2% (active) | -1% | 99% (active) | 99.3% (active) |
| O=C(NNc1ccccc1)c1ccccc1Cl | -3% | 93% (active) | 97.5% (active) | 9% | 89% (active) | 92% (active) | 15% | 91% (active) | 96% (active) | -9% | 89% (active) | 93% (active) | -14% | 95% (active) | 95.7% (active) | 13% | 97% (active) | 95.6% (active) |
| Cc1cccc2nc3nc(Cl)c(Cl)nc3n12 | 4% | 76% (active) | 75.7% (active) | 17% | 82% (active) | 50.1% | 13% | 91% (active) | 64.5% | 7% | 54% | 51.5% | 8% | 36% | 51.4% | 26% | 95% (active) | 90.8% (active) |
| COc1ccc(-c2cc(-c3ccc4c(c3)CC(C)O4)nc(N)n2)cc1 (configuration not stated) | 20% | 1% | 90.8% (active) | 0% | -14% | 90.8% (active) | 20% | 3% | 91.2% (active) | 19% | 15% | 86.5% (active) | 19% | 15% | 88.7% (active) | -16% | -19% | 88.7% (active) |
| O=C(O)C(O)C(O)C(O)C(O)CO.[Ag] (configuration not stated) | 99% (active) | 98% (active) | 99.2% (active) | 99% (active) | 99% (active) | 99.3% (active) | 99% (active) | 99% (active) | 99.5% (active) | 99% (active) | 98% (active) | 99.3% (active) | 99% (active) | 98% (active) | 99.3% (active) | 99% (active) | 98% (active) | 99% (active) |
| C=Nc1ccc2ccccc2c1Cc1c(O)ccc2ccccc12 | 7% | 99% (active) | 97.2% (active) | 12% | 99% (active) | 97.2% (active) | 8% | 99% (active) | 97.4% (active) | -8% | 99% (active) | 96.5% (active) | 1% | 99% (active) | 97.5% (active) | 11% | 99% (active) | 96.7% (active) |
